# In ChEMBL document CHEMBL3988442, “University of Dundee, Small-Polar-MMV Screening Library” (2021):
# Target: T1, Aspartate--tRNA(Asp/Asn) ligase (Mycobacterium tuberculosis (strain ATCC 25618 / H37Rv)) (UniProt P9WFW3); also: in the data most compounds retested in dose-response had high values
# T1 sequence (whole entry): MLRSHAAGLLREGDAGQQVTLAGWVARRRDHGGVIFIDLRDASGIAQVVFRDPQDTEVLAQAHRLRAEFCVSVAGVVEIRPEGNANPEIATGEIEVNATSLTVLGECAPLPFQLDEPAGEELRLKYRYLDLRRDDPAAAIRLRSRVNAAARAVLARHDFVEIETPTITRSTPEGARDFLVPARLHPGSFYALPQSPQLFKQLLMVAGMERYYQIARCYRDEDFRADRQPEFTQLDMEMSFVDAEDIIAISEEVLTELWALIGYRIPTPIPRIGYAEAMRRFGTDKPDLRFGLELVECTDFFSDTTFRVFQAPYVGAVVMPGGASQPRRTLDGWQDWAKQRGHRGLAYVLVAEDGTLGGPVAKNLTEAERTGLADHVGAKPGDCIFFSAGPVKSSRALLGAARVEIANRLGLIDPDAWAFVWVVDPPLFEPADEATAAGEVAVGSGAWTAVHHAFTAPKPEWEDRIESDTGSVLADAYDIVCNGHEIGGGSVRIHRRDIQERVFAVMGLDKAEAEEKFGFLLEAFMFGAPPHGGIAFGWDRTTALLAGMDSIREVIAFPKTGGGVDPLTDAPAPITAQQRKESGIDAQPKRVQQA
# Experiment: Assay for Asp RNA synthetase-1 from Mycobacterium tuberculosis
# Format: functional
# Parameters: scale not given: direction of the effect not stated beside the values
# Conditions: 30 µM
row,SMILES,Percent Effect
1,CCN(Cc1nc2c(cnn2C)c(=O)[nH]1)c1ccc(OC)c(OC)c1,2.9%
2,O=C(c1cc[nH]n1)N1CCCC1C1CCN(Cc2ccccc2)CC1 (stereo not given),6.59%
3,CCNc1cc2c(nn1)CCN(C(=O)c1cccc3c1OCCO3)C2,7.68%
4,Cc1nc(C(=O)N2CCCC2c2c(C)nn(C)c2C)ccc1C#N (stereo not given),-1.21%
5,CC(C)(C)NC(=O)CN1CCN(C(=O)Nc2ccc(F)cc2F)CC1,-2.94%
6,CS(=O)(=O)N1CCOC2(CCCN(c3cnccn3)C2)C1 (stereo not given),-5.91%
7,COc1ccc(C(=O)N2CCC(Nc3ccc(C)nn3)CC2)c(F)c1,4.79%
8,O=C(c1ccc2c(c1)OCO2)N1CCCC(n2cccn2)C1 (stereo not given),4.23%
9,Cc1cc(NC(=O)CN2CCOC(Cn3cccn3)C2)n(C)n1 (stereo not given),-3.92%
10,CCCS(=O)(=O)N1CCC2(CN(c3cnn(C)c3)C(=O)CN2C)C1 (stereo not given),-0.662%
11,CC(C)C(C(=O)N1CCCN(Cc2cnn(C)c2)CC1)n1cncn1 (stereo not given),-1.93%
12,CCn1ccnc1CNCC1CCN(CC(O)c2ccccc2)CC1 (stereo not given),-3.48%
13,Cc1nc(C(=O)N2CCC(Cc3cnc4[nH]ccc4c3)C2)co1 (stereo not given),1.31%
14,COc1cccc(OCCNCc2c(C)nn(C)c2N(C)C)c1,-1.97%
15,COc1c(CNCc2ccc(C(=O)N(C)C)cc2)c(C)nn1C,2.9%
16,CC(NC(N)=O)C(=O)N(C)CCCc1cc(-c2ccccc2)no1 (stereo not given),3.41%
17,Cc1ccc(C2CCCCCN2Cc2cn(C)nc2C)cc1 (stereo not given),-5.2%
18,Cn1ncc2c(=O)[nH]c(CN(Cc3ccco3)C3CCCC3)nc21,-7.5%
19,CCn1nc(C)c2nnn(CC(=O)Nc3cccc(Cl)c3)c(=O)c21,-0.523%
20,COc1c(CNCC(O)c2cccc(F)c2)c(C(C)C)nn1C (stereo not given),7.7%

row,SMILES,Percent Effect
1,CC(C)(C)c1cn2nc(N3CCC[C@@H]3CO)sc2n1,-3.63%
2,COCCOc1ccc(NC(=O)C2CCC2)cn1,-1.46%
3,Cc1cc2nc(SCC(=O)N3CCOCC3)n(CC(C)C)c(=O)c2[nH]1,11.7%
4,CCCOc1ccc(NC(=O)NCCC(=O)N(C)C)cc1Cl,1.09%
5,Cc1cc(C(=O)N2CCCC2Cn2nc(C)cc2C)on1 (stereo not given),0.681%
6,CC(C)(C)c1nnc(CN2CCN(CC(O)c3ccccc3)CC2)o1 (stereo not given),-8.31%
7,COC(=O)c1ccc(N2CCN(CCN3CCOCC3)C(C)C2)cc1 (stereo not given),-8.26%
8,CC(C)(C)c1nnc(CN2CCOC(Cn3cccn3)C2)o1 (stereo not given),-6.74%
9,CC(C#N)CSc1ccccc1NCC(=O)NCc1ccccc1 (stereo not given),-8.08%
10,O=C(Cn1ccnc1)N1C[C@@H]2CC[C@H](Oc3ccccc3)[C@@H]2C1,5.52%
11,COCC1CC2(CCN(Cc3cnn(C)c3)CC2)CN1c1ncccn1 (stereo not given),-0.238%
12,COc1ncccc1CN1CCn2c(Cn3cncn3)cnc2C1,-2.81%
13,Cc1cc(C(=O)N2CCc3nnc(N)cc3C2)c(C)n1-c1cccnc1,7.03%
14,O=C1CC(c2cccnc2)C2(CCN(S(=O)(=O)C3CC3)CC2)N1 (stereo not given),-1.76%
15,O=C(c1ncccn1)N1C[C@H]2CCC[C@@]2(COCc2ccncc2)C1,-2.08%
16,O=C(NCc1ccco1)[C@H]1C[C@@H]2CCN(c3ccncn3)C[C@@H]2O1,-4.16%
17,CCC1c2ccsc2CCN1C(=O)NCc1cc[nH]n1 (stereo not given),-1.83%
18,O=C(CCc1ccccn1)N1CCN(C(=O)CC2CCCCC2)CC1,-2.28%
19,COc1ccc(C(=O)N(C)Cc2nnc3ccccn23)c(OC)c1,0.49%
20,Cc1cc(C(C)C(=O)N2CCCN(Cc3cscn3)CC2)c(C)o1 (stereo not given),-4.75%

# Target: Shiga toxin 2 (Escherichia coli O157:H7) (UniProt P09385+P09386)
# Experiment: E. coli 0.157:H7 Shiga Toxin SOP - stx2 screening assay
# Format: functional
# Parameters: scale not given: direction of the effect not stated beside the values
# Conditions: 30 µM
row,SMILES,Percent Effect
1,CCN(Cc1nc2c(cnn2C)c(=O)[nH]1)c1ccc(OC)c(OC)c1,-61.1%
2,O=C(c1cc[nH]n1)N1CCCC1C1CCN(Cc2ccccc2)CC1 (stereo not given),-28.1%
3,CCNc1cc2c(nn1)CCN(C(=O)c1cccc3c1OCCO3)C2,-25.7%
4,Cc1nc(C(=O)N2CCCC2c2c(C)nn(C)c2C)ccc1C#N (stereo not given),-18%
5,CC(C)(C)NC(=O)CN1CCN(C(=O)Nc2ccc(F)cc2F)CC1,-44.1%
6,CS(=O)(=O)N1CCOC2(CCCN(c3cnccn3)C2)C1 (stereo not given),-3.98%
7,COc1ccc(C(=O)N2CCC(Nc3ccc(C)nn3)CC2)c(F)c1,-6.61%
8,O=C(c1ccc2c(c1)OCO2)N1CCCC(n2cccn2)C1 (stereo not given),23.2%
9,Cc1cc(NC(=O)CN2CCOC(Cn3cccn3)C2)n(C)n1 (stereo not given),-12.8%
10,CCCS(=O)(=O)N1CCC2(CN(c3cnn(C)c3)C(=O)CN2C)C1 (stereo not given),-13.9%
11,CC(C)C(C(=O)N1CCCN(Cc2cnn(C)c2)CC1)n1cncn1 (stereo not given),-40.5%
12,CCn1ccnc1CNCC1CCN(CC(O)c2ccccc2)CC1 (stereo not given),0.429%
13,Cc1nc(C(=O)N2CCC(Cc3cnc4[nH]ccc4c3)C2)co1 (stereo not given),62.2%
14,COc1cccc(OCCNCc2c(C)nn(C)c2N(C)C)c1,19.6%
15,COc1c(CNCc2ccc(C(=O)N(C)C)cc2)c(C)nn1C,-13.9%
16,CC(NC(N)=O)C(=O)N(C)CCCc1cc(-c2ccccc2)no1 (stereo not given),22.8%
17,Cc1ccc(C2CCCCCN2Cc2cn(C)nc2C)cc1 (stereo not given),-29%
18,Cn1ncc2c(=O)[nH]c(CN(Cc3ccco3)C3CCCC3)nc21,-31.6%
19,CCn1nc(C)c2nnn(CC(=O)Nc3cccc(Cl)c3)c(=O)c21,-43.6%
20,COc1c(CNCC(O)c2cccc(F)c2)c(C(C)C)nn1C (stereo not given),15.6%

row,SMILES,Percent Effect
1,CC(C)(C)c1cn2nc(N3CCC[C@@H]3CO)sc2n1,-8.45%
2,COCCOc1ccc(NC(=O)C2CCC2)cn1,-10.4%
3,Cc1cc2nc(SCC(=O)N3CCOCC3)n(CC(C)C)c(=O)c2[nH]1,-10.1%
4,CCCOc1ccc(NC(=O)NCCC(=O)N(C)C)cc1Cl,-67.2%
5,Cc1cc(C(=O)N2CCCC2Cn2nc(C)cc2C)on1 (stereo not given),20%
6,CC(C)(C)c1nnc(CN2CCN(CC(O)c3ccccc3)CC2)o1 (stereo not given),10.2%
7,COC(=O)c1ccc(N2CCN(CCN3CCOCC3)C(C)C2)cc1 (stereo not given),32.4%
8,CC(C)(C)c1nnc(CN2CCOC(Cn3cccn3)C2)o1 (stereo not given),-2.05%
9,CC(C#N)CSc1ccccc1NCC(=O)NCc1ccccc1 (stereo not given),21.2%
10,O=C(Cn1ccnc1)N1C[C@@H]2CC[C@H](Oc3ccccc3)[C@@H]2C1,2.5%
11,COCC1CC2(CCN(Cc3cnn(C)c3)CC2)CN1c1ncccn1 (stereo not given),-22.6%
12,COc1ncccc1CN1CCn2c(Cn3cncn3)cnc2C1,-13.9%
13,Cc1cc(C(=O)N2CCc3nnc(N)cc3C2)c(C)n1-c1cccnc1,-28.4%
14,O=C1CC(c2cccnc2)C2(CCN(S(=O)(=O)C3CC3)CC2)N1 (stereo not given),4.96%
15,O=C(c1ncccn1)N1C[C@H]2CCC[C@@]2(COCc2ccncc2)C1,-24.5%
16,O=C(NCc1ccco1)[C@H]1C[C@@H]2CCN(c3ccncn3)C[C@@H]2O1,-6.97%
17,CCC1c2ccsc2CCN1C(=O)NCc1cc[nH]n1 (stereo not given),-35%
18,O=C(CCc1ccccn1)N1CCN(C(=O)CC2CCCCC2)CC1,3.5%
19,COc1ccc(C(=O)N(C)Cc2nnc3ccccn23)c(OC)c1,24.6%
20,Cc1cc(C(C)C(=O)N2CCCN(Cc3cscn3)CC2)c(C)o1 (stereo not given),19.4%
